The values that follow come from PubChem BioAssay (NCATS).

A short description of this experiment: qHTS profiling of the MIPE4 collection as inhibitors of Plasmodium falciparum (DD2) proliferation (AID 743345). The conditions noted are these: P. falciparum Dd2 in erythrocytes, SYBR Green DNA, 72 h; at 28.5 µM (top of the series) unless noted. The source says: Plasmodium falciparum is a virulent malarial parasite that kills 1-2 million people worldwide each year. Transmitted by mosquitoes, the sporozoite form of the parasite enters the blood stream to infect hepatocytes, where they become merozoites that infect red blood cells (erythrocytes). Within erythrocytes, merozoites begin a […] cycle of growth and division, after which the parasite is released to infect new red blood cells. Gametocytes, which form within erythrocytes as well, circulate in the bloodstream and are ingested by the mosquito, thereby completing the life cycle. To profile malarial isolates for differential chemical responses and to identify inhibitors of malarial growth, an assay that measures P. falciparum growth and replication within erythrocytes was employed. This assay uses a DNA binding fluorescent dye (SYBR Green) to detect parasite DNA following cell lysis. Because mature erythrocytes lack DNA, only Plasmodium-derived DNA is detected.
The SYBR Green viability assay was adapted from a method described previously (Plouffe et al., 2008). For screening 3 ul culture medium was dispensed into 1536 well black clear bottom plates (Aurora Biotechnologies) using a Multidrop Combi (Thermo Fisher Scientific Inc.), 23 nL compounds in DMSO were added by a pin tool (Kalypsys), and 5 ul of erythrocytes infected with P. falciparum (0.3% parasitemia, 2.5% hematocrit final concentration) were added. The plates were incubated at 37 C in a humidified incubator in 5% CO2 for 72 h, and 2 ul lysis buffer (20 mM Tris HCl, 10 mM EDTA, 0.16% saponin, 1.6% triton X, 10X SYBR Green I supplied as 10,000X […] by Invitrogen) was added to each well. The plates were mixed for 25 sec with gentle shaking and incubated overnight at room temperature in the dark. The following morning, fluorescence intensity at 485(14) nm excitation and 535(25) nm emission wavelengths was measured on an EnVision (Perkin Elmer) plate reader. Plate reads were normalized relative to the control inhibitor (0.29 uM artemisinin) and vehicle (DMSO) wells present on each plate and then corrected by an algorithm using vehicle-only control plates at the beginning and end of the compound plate stack.
In general terms: In qHTS, concentration-response curves come from the screen itself.
The compound `O=C(O)C1=CC(O)C(O)[C@H](O)C1` (stereo not given in full) displayed a parasite growth remaining, % of DMSO control (lower = more inhibition) of 55.1%.
The result for `CO[C@H]1O[C@@H]2O[C@@]3(C)CC[C@@H]4[C@@H](C)CC[C@@H]([C@H]1C)[C@@]24OO3` reads 7.38%; that for `Cc1ccccc1C(C(=O)NC1CCCCC1)N(C(=O)CNc1ccc(C#N)cc1)c1cccc(F)c1` (stereo not given), 93.3%.
The result for `O=C(CCCN1CCN(c2ccc(F)cc2)CC1)NC1c2ccccc2CSc2ccccc21` (stereo not given) reads 98.7%.
The result for `C[C@@H]1C[C@H]2[C@@H]3CCC4=CC(=O)C=C[C@]4(C)[C@@]3(F)[C@@H](O)C[C@]2(C)[C@@]1(O)C(=O)CO` reads 90.6%; that for `C#CCN(C)CC1=Cc2ccccc2Oc2ccccc21`, 76.6%.
For `CN(C)CCCNC(=O)c1ccc(-c2cc(O)c3ncccc3c2)cc1`, the parasite growth remaining, % of DMSO control (lower = more inhibition) turned out to be 15.1%.
In the case of `CCC[C@@H](NC(=O)[C@@H]1[C@H]2CCC[C@@H]2CN1C(=O)[C@@H](NC(=O)[C@@H](NC(=O)c1cnccn1)C1CCCCC1)C(C)(C)C)C(=O)C(=O)NC1CC1`, the parasite growth remaining, % of DMSO control (lower = more inhibition) is 61.2%.
Compound `Cc1cccc(Nc2nc(N[C@@H]3CCCC[C@H]3N)ncc2C(N)=O)c1` returned a parasite growth remaining, % of DMSO control (lower = more inhibition) of 10.2%.
Compound `CC(C)C[C@@H](N)[C@H](O)C(=O)N[C@H](C(=O)N[C@H](C(=O)N[C@@H](CC(=O)O)C(=O)O)C(C)C)C(C)C` displayed a parasite growth remaining, % of DMSO control (lower = more inhibition) of 99.5%.
The result for `Nc1ncnc2c1ncn2[C@@H]1O[C@H](CO)[C@@H](O)[C@@H]1O` reads 98%; that for `CCOC(=O)[C@H](CCc1ccccc1)N[C@@H](C)C(=O)N1CCCC1C(=O)O` (stereo not given in full), 91.5%; that for `O=C(NCCCCN1CCOCC1)c1cc2ccccc2o1`, 99.3%.
The result for `CCCCn1c(=O)n(Cc2ccccc2F)c(=O)c2[nH]c(Cc3ccc(NC(C)=O)cc3)nc21` reads 85.9%; that for `O=C(CO)N1CCC(c2[nH]nc(-c3ccc(Cl)cc3)c2-c2ccncn2)CC1`, 82.9%.
The result for `N#CC(c1ccc(Cl)cc1)c1c(Cl)cc(-n2ncc(=O)[nH]c2=O)cc1Cl` (stereo not given) reads 10.7%.
`COc1c(C)cnc(Cn2cnc3c(Cl)nc(N)nc32)c1C` showed a parasite growth remaining, % of DMSO control (lower = more inhibition) of 49.8%.
The compound `COc1nccc(-c2c(-c3ccc(F)cc3)ncn2C2CCC(O)CC2)n1` (stereo not given) had a parasite growth remaining, % of DMSO control (lower = more inhibition) of 80%.
`O=c1[nH]c(=O)n([C@H]2C[C@@H](O)[C@@H](CO)O2)cc1I` showed a parasite growth remaining, % of DMSO control (lower = more inhibition) of 39.2%.
The result for `C[C@@H](O[C@H]1OCCN(Cc2n[nH]c(=O)[nH]2)[C@@H]1c1ccc(F)cc1)c1cc(C(F)(F)F)cc(C(F)(F)F)c1` reads 52.9%.
The result for `Cc1[nH]c(C=C2C(=O)Nc3ccc(S(=O)(=O)N(C)c4cccc(Cl)c4)cc32)c(C)c1C(=O)N1CCN(C)CC1` reads 9.96%; that for `COc1nccc(-c2c(-c3ccc(F)cc3)ncn2C2CCNCC2)n1`, 51.4%; that for `Fc1ccc(CNc2ncnc3ccc(F)cc23)cc1`, 90.6%.
Take `Cc1cc2c(cc1C1(c3ccc(C(=O)O)cn3)CC1)C(C)(C)CCC2(C)C`: the parasite growth remaining, % of DMSO control (lower = more inhibition) stood at 95.5%.
The result for `CCC(=O)OCC(=O)[C@@]1(OC(=O)CC)[C@@H](C)C[C@@H]2[C@H]3CCC4=CC(=O)C=C[C@]4(C)[C@@]3(F)[C@@H](O)C[C@@]21C` reads 64.4%; that for `CC(C)=CCCC(C)=CCCC(C)=CCCC(C)=CCCC(C)=CCCC(C)=CCCC(C)=CCCC(C)=CCCC(C)=CCO`, 17.5%; that for `O=[N+]([O-])c1ccc(Nc2ccccc2-c2ccccc2)c2nonc12`, 83.4%.
The result for `CC(C)CN(C[C@H](O)[C@H](Cc1ccccc1)NC(=O)O[C@H]1CCOC1)S(=O)(=O)c1ccc(N)cc1` reads 73.7%; that for `CC1=C(CC(=O)O)c2cc(F)ccc2C1=Cc1ccc(S(C)=O)cc1` (stereo not given), 91.5%.
The result for `O=C(Nc1cccc2c(=O)cc(-c3nn[nH]n3)oc12)c1ccc(OCCCCc2ccccc2)cc1` reads 31.5%.
Regarding `CNC1CCC(N(Cc2cccc(-c3ccncc3)c2)C(=O)c2sc3ccccc3c2Cl)CC1` (stereo not given), the parasite growth remaining, % of DMSO control (lower = more inhibition) came to 7.31%.
On to `CC[C@H]1OC(=O)[C@H](C)[C@@H](O[C@H]2C[C@@](C)(OC)[C@@H](O)[C@H](C)O2)[C@H](C)[C@@H](O[C@@H]2O[C@H](C)C[C@H](N(C)C)[C@H]2O)[C@](C)(O)C[C@H](C)C(=NOCOCCOC)[C@H](C)[C@@H](O)[C@]1(C)O`, for which the parasite growth remaining, % of DMSO control (lower = more inhibition) was 62.4%.
The compound `CC=C(C(=CC)c1ccc(O)cc1)c1ccc(O)cc1` gave a parasite growth remaining, % of DMSO control (lower = more inhibition) of 94.2%.
Compound `C[C@H]1O[C@@H](n2cc(F)c(=O)[nH]c2=O)[C@H](O)[C@H]1O` displayed a parasite growth remaining, % of DMSO control (lower = more inhibition) of 13.5%.
As to `CN[C@@H]1CN(c2ccc3c(=O)c(C(=O)O)cn(-c4nccs4)c3n2)C[C@@H]1OC`, the parasite growth remaining, % of DMSO control (lower = more inhibition) worked out at 7.58% [at 9.64 µM].
In turn, `CC1(COc2ccc3c(c2)ncn3-c2ccc3cccc(N4CCC(N)CC4)c3n2)COC1` displayed a parasite growth remaining, % of DMSO control (lower = more inhibition) of 6.71%.
The result for `Cc1nc(NC(=O)N2CCC[C@@H]2C(N)=O)sc1-c1csc(C(C)(C)C)n1` reads 80.7%; that for `CN1CCc2c(n(Cc3ccc(C(=O)NO)cc3)c3ccccc23)C1`, 11.6%.
With `CN1C(=O)C[C@H](C(=O)N[C@@H](Cc2cnc[nH]2)C(=O)N2CCC[C@@H]2C(N)=O)NC1=O`, the parasite growth remaining, % of DMSO control (lower = more inhibition) was 33.3%.
For the compound `CNC(=O)c1cc(COc2nnc(Nc3ccc(Cl)cc3)c3ccoc23)ccn1`, the parasite growth remaining, % of DMSO control (lower = more inhibition) is 79.6%.
